AmpC inh detg – blocks E. coli AmpC beta-lactamase in detergent assay; AmpC hydrolysis of nitrocefin, absorbance 480 nm, 0.01% Triton; Potency, µM (doses to about 114 µM), for inactives: top-dose activity change, negative = inhibition, most hits filed as inhibitors; 370,000 compounds, 0.041% hits; AID 485294;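 also: 0% = no-compound wells and -100% = no-enzyme wells; nearly all actives have a fitted effect of over 25% in size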
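20 mM phosphate pH 7.0 + 0.01% (detergent screen) or 0.0001% Triton X-100; 5.3 nM AmpC reagent; cpd preinc 15 min RT; nitrocefin (800 uM stock) to start; A480 q20 s × 4 min; Activity was normalised to no-enzyme and no-compound control wells.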
FBPA Giardia inh – blocks Giardia fructose-bisphosphate aldolase activity; purified Giardia FBPA; A8B2U2; 290,000 compounds, 0.71% hits; Potency, µM (series often up to 59.6 µM), for the others: at the top dose activity, negative = inhibition, most hits filed as inhibitors; also: nearly all actives have a fitted effect of over 55% in size
Target sequence (A8B2U2 whole entry, looked up): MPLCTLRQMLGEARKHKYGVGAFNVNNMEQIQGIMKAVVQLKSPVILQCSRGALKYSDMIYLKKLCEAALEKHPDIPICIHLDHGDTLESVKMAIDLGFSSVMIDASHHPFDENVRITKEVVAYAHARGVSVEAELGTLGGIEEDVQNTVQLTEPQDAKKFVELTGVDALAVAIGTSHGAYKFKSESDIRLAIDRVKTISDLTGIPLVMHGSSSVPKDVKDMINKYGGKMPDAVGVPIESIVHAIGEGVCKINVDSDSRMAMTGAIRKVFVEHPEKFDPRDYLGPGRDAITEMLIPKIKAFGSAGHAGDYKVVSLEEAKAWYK
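40 nM FBPA preincubated 10 min at RT with compound (up to 57.5 uM final), then substrate plus GAPDH/TPI/NAD/arsenate coupling and diaphorase/resazurin added. Fluorescence read after 20 min at RT, 525/598 nm.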
Sm TGR inh – inhibitors of Schistosoma mansoni thioredoxin glutathione reductase. 360,000 compounds, 3% hits. Potency, µM (highest dose often 114 µM), for the others: at the highest dose activity change, negative = inhibition, most hits filed as inhibitors. Q962Y6. AID 485364. purified TGR, DTNB reduction, TNB absorbance 405 nm; also: nearly all actives have a fitted effect of over 60% in size
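Kinetic colorimetric format: TGR-catalysed, NADPH-driven DTNB reduction monitored via TNB absorbance. Enzyme dispensed at 20 nM; compound exposure 15 min at room temperature before reaction start.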
AmpC inh no detg – blocks E. coli AmpC beta-lactamase in detergent-free assay | AID 485341 | P00811 | AmpC nitrocefin hydrolysis, absorbance 480 nm, 0.0001% Triton | 330,000 compounds, 0.52% hits | Potency, µM (series often up to 57.1 µM), for inactives: at the top dose activity change, negative = inhibition, usual class: inhibitors;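 also: plate controls were no compound for no effect and no enzyme for full effect; nearly all actives have a fitted effect of over 20% in size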
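20 mM phosphate pH 7.0 + 0.01% (detergent screen) or 0.0001% Triton X-100; 5.3 nM AmpC reagent; cpd preinc 15 min RT; nitrocefin (800 uM stock) to start; A480 q20 s × 4 min; Activity was normalised to no-enzyme and no-compound control wells.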
The depositor's hits bear a star; ? = inconclusive; . = no result given; [ ] = another dose, or the depositor's remark. In the library only some 3.6% were active in any assay of this set; here they are far more common. Calls follow the shape of the dose curve; as a rule, active = well fitted curve in the direction sought with a large enough effect; inconclusive = small, poorly fitted or top-dose-only effect, or another doubt; inactive = no such curve, though single readings can be large; an effect the other way counts as inactive or inconclusive. Unless noted, % is scaled to controls: 0 for no effect and ±100 for the full control effect; potency is read from the fitted curve at half-maximal effect.

SMILES	AmpC inh detg	FBPA Giardia inh	Sm TGR inh	AmpC inh no detg
Cc1ccccc1C(=O)Nc1nnc(S(=O)(=O)N(C)Cc2ccco2)s1	-8%	-24%	3.2µM*	-31%
COc1ccc(/C=N/NC(=O)c2nn(-c3ccc(Cl)cc3)c(=O)c3c(N)scc23)cc1	-1%	?	-24%	-31%
CCn1c(SCC(=O)N2c3ccccc3Sc3ccccc32)nnc1-c1ccco1	?	7%	14µM*	54%
Cc1ccc(NC(=O)c2nc(S(=O)(=O)Cc3ccc(F)cc3)ncc2Cl)cc1C	4%	.	?	.
O=c1ccc2cc3c4c(c2o1)CCCN4CCC3	-3%	-23%	50µM*	-40%
CC(C)(C)c1ccc(C(=O)NC(=S)NNC(=O)c2cccs2)cc1	?	?	-33%	-58%
CCN(C(=S)Nc1cccnc1)c1ccccc1	2%	-8%	25µM*	-19%
CC(C)N(C(=O)CS(=O)(=O)c1ccc(Cl)c(Cl)c1)C(C)C	?	1%	7%	28%
CC1CCCN(C(=S)SCC(=O)c2cc(Br)cc(Br)c2O)C1 (configuration not stated)	4%	-22%	0%	-50%
C#CCN1C(=O)C(O)(c2c(C)[nH]c3ccccc23)c2ccccc21 (configuration not stated)	6%	-7%	7%	-21%
CC(C)CCNC(=O)C1CCN(S(=O)(=O)c2ccc(-n3cnnn3)cc2)CC1	-7%	8%	-5%	2%
COc1cccc(CNc2ccc3c(c2)nc(C)n3C)c1OC	7%	-14%	5%	3%
COc1ccc(NC(=S)NC(=O)Cc2ccccc2)c(OC)c1	?	-10%	10µM*	-36%
COc1ccc(S(=O)(=O)N2CCCCCC2)cc1NC(=O)CN1C(=O)CNC1=O	.	.	.	-12%
Cc1cc(C)c(NC(=O)Cn2c(=O)n(CCC(=O)NCc3ccccc3Cl)c(=O)c3sccc32)c(C)c1	14%	.	-1%	.
O=C1CC(c2ccc(O)c(O)c2)Oc2c1ccc(O)c2O (configuration not stated)	-5%	?	56µM*	-46%
CCOc1cc2c3c(c1)C1(C(=O)N3C(C)(C)CC2C)C(C#N)=C(N)N2C(=C1C#N)Nc1ccccc12 (configuration not stated)	1%	?	-2%	13µM*
O=C(CC1OCC2CCCN2C1=O)Nc1ccc([N+](=O)[O-])cc1 (configuration not stated)	-10%	0%	25µM*	-36%
CCOc1ccc(C(=O)Nc2ccc3c(c2)OCCO3)cc1	4%	4%	?	-26%
COc1ccc(C2=CC3=C(Br)C(=O)C(C)(OC(=O)C4CCCC4)C(=O)C3=CO2)cc1 (configuration not stated)	0%	-3%	7.1µM*	-35%
CC(C)(O)/C=C1/Oc2ccccc2C1N1CCCCC1 (configuration not stated)	-20%	-4%	35µM*	1%
CCCc1c(C(=O)N/N=C/c2ccccc2C(F)(F)F)nnn1-c1nonc1N	6%	-4%	-8%	-36%
CCCCc1nc2c(c3c1C[C@H](C)OC3)CN(C(=O)Nc1ccc(OC)cc1)CC2	.	1%[12.9 µM]	.	.
CCN1CC=C2C(C#N)=C(N)C(C#N)(C#N)C(CCc3ccccc3)C2C1 (configuration not stated)	?	?	28µM*	-13%
Clc1ccc(OCc2nn[nH]n2)cc1	-18%	?	-5%	-19%
SMILES	AmpC inh detg	FBPA Giardia inh	Sm TGR inh	AmpC inh no detg
Cn1c2ccccc2c2c(C(=O)NCc3ccco3)cn(C3CCCCC3)c(=O)c21	-12%	-22%	79µM*	4%
CC1CN(C(=O)CCC(=O)NCc2cccs2)c2ccccc2O1 (configuration not stated)	-2%	.	0%	.
COc1ccc(CN2C(=O)c3cccnc3C2Nc2ccc(OC)c(Cl)c2)cc1 (configuration not stated)	-4%	-1%	-15%	39%
N#CCc1nc(C(c2ccccc2)c2ccccc2)no1	-6%	?	-7%	18µM*
CN(Cc1ncc[nH]1)C(=O)CC1C(=O)NCCN1Cc1c(F)cccc1Cl (configuration not stated)	-3%	2%	-5%	-6%
COc1ccc(S(=O)(=O)N(C)CC(=O)Nc2c(F)cccc2F)cc1	-1%	-1%	1%	0.14µM*
Cn1c2ccccc2c(=O)c2c(=O)n(Cc3ccco3)c(-c3ccc(C(C)(C)C)cc3)nc21	3%	0%	4%	-20%
O=C1C(=O)N(Cc2cccnc2)C(c2cccc([N+](=O)[O-])c2)/C1=C(/O)c1ccc2c(c1)OCO2 (configuration not stated)	0%	.	-24%	-12%
Cc1ccc(C(C(=O)NCc2ccco2)N(CCc2ccccc2)C(=O)Cn2nnc3ccccc32)o1 (configuration not stated)	-17%	1%	-23%	15%
CC(=O)c1c(C)[nH]c(C(=O)Nc2cccc(S(=O)(=O)N3CCOCC3)c2)c1C	-11%	0%	-6%	-31%
COc1ccc2c(c1)c1ncn(Cc3ccco3)c(=O)c1n2C	-10%	-28%	40µM*	210%
Cc1cccc(N2CCN(C(=O)c3cc(COc4ccc(F)c(F)c4)on3)CC2)n1	3%	.	6%	49%
COc1cccc(Oc2ccc(C(F)(F)F)cc2NC(=O)CN2C(=O)NC3(CCCC3)C2=O)c1	.	.	.	-10%
COc1c(O)c(=O)n2c3ccccc3c3ccnc1c32	-8%	.	4µM*	-3%
CC(=O)Nc1ccc(NC(=O)c2cnn(-c3ccccc3)c2C2CCN(C(=O)OC(C)(C)C)CC2)cc1	1%	.	5µM*	.
Cc1ccc(/C=C/C(=O)O)cc1S(=O)(=O)NCc1cccnc1	-10%	9%	22µM*	-11%
COc1ccc(NC(=O)CSc2nnc(Cc3cccn3C)n2-c2ccc(F)cc2)cc1OC	-14%	-20%	45µM*	135%
CCOc1ccc(NS(=O)(=O)c2cc(C(=O)NCCN3CCOCC3)ccc2C)cc1	.	.	.	-9%
COc1ccccc1N1CCN(C(c2ccc(N(C)C)cc2)c2nnnn2CCc2ccccc2)CC1 (configuration not stated)	?	-3%	40µM*	21%
Cc1ccc(NC(=O)c2ccc3nccnc3c2)c(C)c1	-13%	-9%	56µM*	-19%
CCOC(=O)C(=CNc1ccc(C#N)cc1)C(=O)OCC	-5%	0%	0%	0%
O=C(NC(=S)Nc1ccc(S(=O)(=O)N2CCCC2)cc1)c1cccs1	3%	?	18µM*	-42%
Cc1ccc(/C=C2/C(=O)c3ccc(C(=O)O)cc3C2=O)o1	2%	?	5µM*	-13%
Cc1[nH][nH]c(=O)c1C(c1ccc(-c2ccc(Cl)cc2Cl)o1)c1c(C)[nH][nH]c1=O	?	13µM*	?	-38%
O=C1C2CC=C(Cl)CC2C(=O)N1CC1OCCc2ccccc21 (configuration not stated)	-3%	-15%	79µM*	-2%
CCCc1nnc(NC(=O)c2nc(SCC)ncc2Cl)s1	-4%	.	9%	.

Assay outcomes deposited in PubChem BioAssay by National Center for Advancing Translational Sciences (NCATS).
